eIF4E-4G inh: eIF4E/eIF4G interaction inhibition in translation initiation | P63073+Q04637 | TR-FRET eIF4E-eIF4GI(517-606) binding, 2 h | inhibition, % at 21.7 µM | 0.37% of 220,000 active | AID 782;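 active means inhibition above about 30%, limit read from the data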;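 further: 0% = full FRET control wells and 100% = background wells lacking eIF4GI fragment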
PERK inh: human PERK inhibition, primary cell-based screen; CHO PERK-DD fusion, SEAP luminescence translation reporter; Q9NZJ5; 0.17% of 220,000 active; AID 1416; inhibition, % at 5.6 µM;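 active means inhibition above the mean inhibition of all tested compounds plus 3 SD, set separately per screening campaign, cut at about 2.9% in these data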;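 further: PERK kinase domain activated by AP20187 dimerizer at 100 nM; 0% = DMSO with dimerizer and 100% = rapamycin at 8.4 µM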
eIF4H FP inh: inhibitors of RNA binding by human eIF4H; Q15056; eIF4H fluorescence polarization binding assay; inhibition, % at 35 µM; 0.94% of 290,000 active; AID 2012;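 further: calls also rest on retests at 20 µM and on dose response follow-up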
PABP FP inh: PABP-poly(A) binding inhibition. 1% of 290,000 active. P11940. PABP-poly(A) RNA binding, fluorescence polarization. AID 2014. inhibition, % at 35 µM;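 further: calls also rest on retests at 20 µM and on dose response follow-up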
PABP1 MLLE inh: inhibitors of microRNA-mediated deadenylation, human PABP1 MLLE binding; P11940; GST-MLLE / FITC-PAM2 fluorescence polarization; inhibition, % at 20 µM; 0.36% of 360,000 active; AID 588489; in the data active means inhibition above about 35%, passing the limit was not always enough;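 further: plate controls were DMSO wells with GST-MLLE for no effect and wells lacking GST-MLLE protein for full effect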
An asterisk follows results filed as active; ? = inconclusive; / = not tested or not shown; + = active, no number; [ ] = another dose, or the depositor's remark. The list is not random: actives were taken first. Their share in the collection is about 1.6%. Unless noted, how the calls were made is not given here.

SMILES | eIF4E-4G inh | PERK inh | eIF4H FP inh | PABP FP inh | PABP1 MLLE inh
O=C(CCl)N1CCCC1c1ccc2c(c1)OCCO2 (stereo not drawn) | / | / | 4 | -1 | 7
CN(CC(=O)O/N=C(\N)c1ccccn1)S(=O)(=O)c1cc(Cl)ccc1Cl | -4 | 0 | -11 | 0 | -1
CC(C)NS(=O)(=O)c1ccc(NC(=S)NC(=O)c2cccc([N+](=O)[O-])c2)cc1 | 2 | 1 | -1 | 12 | 48*
C/C=C/C(=O)OCC(=O)Nc1ccc(SC(F)F)cc1 | 2 | 0 | + | 50* | 29
Cc1ccc(NCCNc2ccc(C)cc2)cc1 | 4 | -1 | 3 | -3 | 20
O=C(O)C1Nc2ccc(Br)cc2C2C=CCC12 (stereo not drawn) | / | / | 105* | 94* | 18
COC(=O)c1ccccc1NC(=O)CSc1nc(O)c(-c2ccccc2)c(=O)[nH]1 | 5 | 2 | 16 | 18 | 1
COc1ccc(C(=O)COC(=O)c2cc(S(=O)(=O)NCc3ccccc3)ccc2O)cc1 | -1 | 0 | + | 69* | -5
COc1ccc(SC[C@H](C)CN2CC[C@H](C(C)(C)C)CCC2=O)cc1 | / | / | / | / | 40*
Cc1cc(-c2sccc2C)nc(-n2cccc2)n1 | 3 | 0 | ? | 44* | 3
C=CCn1c(C)cc(C(=O)CSc2nnc(-c3cccc(S(=O)(=O)N(CC)CC)c3)o2)c1C | -18 | 0 | 7 | -8 | -97
Clc1ccc(C2Nc3cccc4cccc(c34)N2)cc1Cl | / | / | 55* | 50* | 6
CCOC(=O)C1CCN(C(=O)c2n[nH]c(=O)c3ccccc23)CC1 | -5 | 1 | -10 | -4 | 0
CCCN(CC(=O)Nc1ccc(C(C)=O)cc1)CC(=O)Nc1ccccc1C | 2 | -1 | ? | 56* | -21
COc1cccc2sc3ccc(NCc4ccc5c(c4)OCO5)cc3c(=O)c12 | / | / | 52* | 12 | 8
CC(=O)c1ccc(O)c(CO)c1 | -7 | 2 | -2 | 1 | 4
CC(C)N1CCN(Cc2ccc(-c3ccccc3)cc2)CC1CCO (stereo not drawn) | / | / | -18 | -12 | 12
Cc1c(Cl)cccc1NC(=O)CNC(=O)C1CC(=O)N(CCc2ccccc2)C1 (stereo not drawn) | / | / | / | / | 3
FC(F)(F)c1cccc(Oc2ccc3c(C(F)(F)F)cc(C(F)(F)F)nc3n2)c1 | 6 | 3.7* | 4 | 1 | 7
Cc1ccc(C2Nc3cccc4cccc(c34)N2)s1 | 8 | 1 | 103 | 24* | 12
Cc1ccc(N(CC(=O)NC2CCCCC2)C(=O)CCCC(=O)Nc2ccccn2)cc1 | / | / | 79* | 69* | 0
COc1ccc(N=C(N)SCc2ccccn2)cc1 | 4 | 0 | 0 | -6 | -4
O=C(COC(=O)[C@@H]1CCCN1C(=O)c1cccs1)Nc1ccc(Br)cc1 | / | / | / | / | 2
CCOc1ccc(NC(=O)Cn2nnc3c(cnn3-c3ccc(F)cc3)c2=O)cc1 | -2 | 1 | 2 | 6 | 6
Cc1ccccc1N=Cc1cc2c(cc1[N+](=O)[O-])OCO2 | 8 | 1 | 96 | 3.0* | 15
SMILES | eIF4E-4G inh | PERK inh | eIF4H FP inh | PABP FP inh | PABP1 MLLE inh
CN(C)c1ccc(O)c2c1CC1CC3C(N(C)C)C(=O)C(C(N)=O)=C(O)[C@@]3(O)C(=O)C1=C2O (stereo partly drawn) | / | / | / | / | 10
COC(=O)CCCC1=CC2=C(c3ccccc3)C(=O)C(C)(OC(=O)C3CCCC3)C(=O)C2=CN1CC1CC1 (stereo not drawn) | 89* | / | 7 | -2 | 26
COc1cccc(/C=N/c2sc(Cc3ccccc3)c(C)c2C(N)=O)c1O | 9 | 1 | 2 | -3 | -2
COn1c2c(c3c4nonc4ccc31)CCCC2 | 5 | 1 | 26 | 63* | 24
COC(=O)c1ccc(COc2ccc(/C=N/Nc3cccc(C(=O)O)c3)cc2)cc1 | 5 | 2 | 75* | 54* | 6
O=C1N=c2ccccc2=C1c1sc(Nc2cccc(O)c2)nc1O | / | / | 59* | 20* | -17
O=c1ccc(-c2ccccc2)n[nH]1 | -3 | 3.0* | -11 | -8 | -9
O=C(O)c1cccnc1SCc1cn2cc(Cl)ccc2n1 | -3 | 3.0* | -2 | -3 | 0
